# Bioassay records as filed in PubChem BioAssay.
# Only some compounds are listed: those with a hit (about 1.7% of all), similar ones and a draw of the others.
# Imprint erasure: induces erasure of genomic imprints in mouse ES cells; mouse ES Peg3-LacZ reporter, beta-gal luminescence, 40 h; Potency, µM (titrated, usually from 60.7 µM), for the others: top-dose activity change, positive = activation, hits mostly activators; 110,000 compounds, 0.02% hits; AID 1948
#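 Readout: BetaGlo luminescence (5 min, room temp) for LacZ from the normally silent maternal Peg3 allele in female Peg3LacZ-Neo ES cells. Cells 300/well, 40 h, 37C, 5% CO2. Data normalized per plate to negative controls.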
# p53ts 39C kill: cytotoxicity in p53ts cells at nonpermissive temperature | H1299-p53A138V viability at 39C, ATP luminescence, 24 h | Potency, µM (top dose mostly 46.1 µM), for inactives: at the highest dose activity change, negative = cell killing, actives largely listed as cytotoxic | 130,000 compounds, 1.5% hits; further: on the % scale 0 is the no-effect control and ±100 the full control effect; nearly all actives have a fitted effect of over 55% in size
# IkB sig inh: IkB pathway inhibition in ABC-DLBCL cells; ABC-DLBCL IkBa-CBG/CBR dual luciferase ratio, 4 h; response scale: scaled: untreated 0%, proteasome inhibitor 100%; Potency, µM (highest dose often 57.1 µM), for inactives: top-dose IkBa stabilization activation; 110,000 compounds, 0.04% hits; AID 445; active means well fitted curve in the direction sought with a large enough effect in the signal ratio, not every such curve was filed as active; inconclusive means small, poorly fitted or top-dose-only effect, or a change in a side signal; the % refers to the signal ratio;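 further: the direction sought is a rising ratio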
#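 In this assay, an IκBα–CBG68 fusion accumulates when IKK-driven degradation is blocked; native CBR normalizes for cell number. OCI-Ly3 cells were treated 4 h with compound and doxycycline, then green and red light read after Chroma-Glo addition.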
# p53ts 32C kill: p53ts cell cytotoxicity, permissive temperature; H1299-p53A138V at 32C, ATP luminescence viability, 24 h; Potency, µM (highest dose often 46.1 µM), without a hit: top-dose activity change, negative = cytotoxicity, hits mostly cytotoxic; 130,000 compounds, 0.93% hits; AID 924;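 further: 0% = DMSO and -100% = full killing by reference compound; nearly all actives have a fitted effect of over 55% in size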
#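 H1299-p53 A138V cells (temperature-sensitive p53) exposed 24 h to up to 46 uM compound at 32C, where p53 is wild-type in conformation. Viability read as ATP luminescence and normalised to DMSO and 100 uM tamoxifen. AC50 fitted with the Hill equation.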
# An asterisk follows results filed as active; ? = inconclusive; nt = no result given; [ ] = dose if it differs, or a comment. Unless noted, the call rests on the fitted dose curve; in most records, active means well fitted curve in the direction sought with a large enough effect; inconclusive means small, poorly fitted or top-dose-only effect, or another doubt; inactive means no such curve, though single readings can be large; an effect the other way counts as inactive or inconclusive. Potency means the concentration at half of the fitted maximal effect.
SMILES,Imprint erasure,p53ts 39C kill,IkB sig inh,p53ts 32C kill
CO/N=C(\C)CCN1CCCc2nc(C)c(C)cc21,nt,7.2%[9.22 µM],nt,0.1%[9.22 µM]
CCN(CC)c1ccc(C(=O)Nc2cccc(F)c2)cc1,-66.5%,?,-0.5%,12.6µM*
COc1ccc(NC(=O)c2cc3ccccc3o2)cc1,-40.7%,15.8µM*,?,15.8µM*
Cc1ccc(-n2ncc3c(N4CCN(c5ccc(F)cc5)CC4)ncnc32)cc1,-7.8%[10.9 µM],-28.6%,?,9.5%
CCNS(=O)(=O)c1ccc(C)cc1,-3.2%,7.1%,-2.2%,9.9%[1.84 µM]
O=C(O)c1cc(S(=O)(=O)Nc2cccc(Cl)c2)ccc1O,nt,-11.0%,nt,-2.2%
CCCCN(CC)CCCNC(=O)c1ccc2c(c1)N(Cc1ccc(C)cc1)C(=O)c1ccccc1S2,-8.7%[10.9 µM],12.6µM*,-0.4%,?
CC(C)OCCCN1C(=O)c2[nH]nc(-c3ccccc3O)c2C1c1cccc(OCc2ccccc2)c1 (configuration not stated),-10.8%[10.9 µM],?,?,?
C[C@@H]1C[C@@]2(C)Oc3ccccc3[C@H]3OC[C@]1(COC(=O)Nc1ccccc1)[C@@H](C)[C@@H]32,nt,nt,0.8%[11.4 µM],nt
CC(=O)N1CCC2(CC1)CN(C(c1ccccc1)c1ccccc1)C2,nt,5.7%,2.5%[11.4 µM],-7.0%
Cc1cccc(N2CCN(C(=O)C3CCN(C(=O)c4cc5sccc5n4C)CC3)CC2C)c1 (configuration not stated),23.2%[10.9 µM],12.6µM*,?,-11.4%
O=C(Nc1ccc(-c2cn3ccsc3n2)cc1)C1CC1,-38.1%,5.01µM*,0.1%,6.31µM*
COc1cccc(-c2nc(-c3ccc(Br)o3)no2)c1,-9.7%[10.9 µM],12.6µM*,3.9%,?
COCCCN1C(=O)c2[nH]nc(-c3ccccc3O)c2C1c1ccc(OCc2ccccc2)cc1 (configuration not stated),-8.3%[10.9 µM],12.6µM*,?,25.4%
C=CCNc1nc2c(c(=O)[nH]c(=O)n2C)n1Cc1cccc(C)c1,-26.3%,7.94µM*,2.8%,6.31µM*
Cc1ccc(-c2cc(C(=O)N3CCCC3)no2)cc1,-79.8%,7.94µM*,?,7.94µM*
CCCCOC(=O)c1cccc(NC(=O)c2cc3ccccc3o2)c1,-13.5%[10.9 µM],10µM*,?,?
COC(=O)c1cc(NC(=O)Cn2nc(C)n3cccc3c2=O)cc(C(=O)OC)c1,-17.8%[10.9 µM],-1.3%,?,-4.1%
C=CCn1c(=O)n(CC=C)c(=O)n(CC=C)c1=O,6.8%,1.1%,0.0%,-0.8%[1.84 µM]
COc1cc(N)c(Cl)cc1C(=O)CCC1CCN(CCNS(C)(=O)=O)CC1,-10.1%,-6.7%,0.4%,-0.5%
COc1ccc(-c2cc(C(F)(F)F)nc(SCCC(=O)Nc3ccccc3F)n2)cc1,-8.1%[10.9 µM],-1.2%,0.9%,-2.4%
CC(=O)Nc1cccc(NC(=O)c2cc3ccccc3o2)c1,-83.6%,6.31µM*,?,12.6µM*
CCCCN1C(=O)c2[nH]nc(-c3ccccc3O)c2C1c1ccc(OCc2ccccc2)c(OC)c1 (configuration not stated),-10.6%[10.9 µM],-11.0%,?,25.4%
O=C(Nc1ccc(N2CCOCC2)c(Cl)c1)c1ccco1,-35.3%,15.8µM*,3.7%,12.6µM*
CC(C)=CCNc1ncnc2c1c(C#N)cn2[C@H]1O[C@@H](CO)[C@@H](O)[C@@H]1O,-22.8%[10.9 µM],7.8%[9.22 µM],0.9%[11.4 µM],8.5%[9.22 µM]
SMILES,Imprint erasure,p53ts 39C kill,IkB sig inh,p53ts 32C kill
CCCN(CCC)C(=O)CSc1nc2sc3c(c2c(=O)n1-c1ccccc1)CCN(C(C)=O)C3,22.4%[10.9 µM],7.9%,4.7%,26.6%
COCCCNC(=O)c1ccc(Cn2c(SCc3ccc(F)cc3)nc3cccnc32)cc1,nt,nt,nt,11.2µM*
COC(=O)c1c(NC(=O)c2cc3nc(-c4ccc(OC)cc4)cc(C(F)(F)F)n3n2)sc2c1CCCC2,-10.7%[10.9 µM],-11.8%,2.1%,4.9%
COc1ccc(NC(=O)c2cc3nc(-c4ccc(C)c(C)c4)cc(C(F)(F)F)n3n2)cc1,-7.8%[10.9 µM],10µM*,11.9%,-0.9%
COCc1nnc(NC(=O)c2sc3ccccc3c2Cl)s1,-61.7%,15.8µM*,?,?
COc1cc(COc2cc(N)c(Cl)cc2C(=O)CCC2CCN(CCNS(C)(=O)=O)CC2)cc(OC)c1,-21.5%,31.6µM*,?,31.6µM*
